Laboratory results: PubChem BioAssay (NCI)
Compounds without any hit were thinned out: in the full panel of roughly 83,000, 20% have a hit.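 How to read the values: 0–100, growth inhibition (40 = 60% inhibited); 0, no net growth; -100 to 0, cell death (-40 = 40% of starting cells died; -100 = all dead).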 Activity calls are given as the source filed them.

These molecules were tested on T-47D breast (assay: NCI-60 one-dose screen, 48 h (100 = growth as untreated, 0 = no growth, -100 = all killed)). Details: 10 µM unless noted.
Experimental: Growth inhibition of the T-47D human tumor cell line is measured as a screen for anti-cancer activity. Cells are grown in 96 well plates and exposed to the test compound for 48 hours. Compounds are tested at a single concentration, which is 10^-5 M for most compounds. The reported endpoint is percent growth (GI% or GIPRCNT), where numbers from 0 - 100% represent growth inhibition, and numbers from -100% - 0 represent cell death. For example, a value of 40 represents 60% growth inhibition. A value of 0 means no net growth occurred over the course of the experiment. A value of -40 indicates 40% of cells at the beginning of the experiment died by the end of the experiment. A value of -100 means all cells are dead at the end of the experiment.
NCI-60 Human Tumor Cell Lines Screen was performed using the standard one-dose NCI protocol, which is described in more detail at https://dtp.cancer.gov/discovery_development/nci-60/default.htm.
Compounds with GIPRCNT values below 10 were considered active. Activity score was based on GIPRCNT using the following formula: […]
Score is 0 for GIPRCNT values of 100 or above, 50 for GIPRCNT values of 0, and 100 for GIPRCNT values of -100.

SMILES | growth
COC(=O)[C@@H](C)C[C@H](Cc1ccccc1)NC(=O)c1csc([C@@H](C[C@H](C(C)C)N(C)C(=O)[C@H](C)NC(=O)[C@H]2CCCCN2C)OC(C)=O)n1 | 41.9% (inactive)
CCCCCCC(=O)NC1=C(N2CC2)C(=O)C(NC(=O)CCCCCC)=C(N2CC2)C1=O | 11.4% (inactive)
COC1CC2c3ccccc3C1C(C)=[N+]2C (stereo not given) | 107% (inactive)
CC[C@H](C)[C@H](NC(=O)c1nccn1C)C(=O)N(C)[C@H](C[C@@H](OC(C)=O)c1nc(C(=O)N[C@@H](Cc2ccccc2)C[C@H](C)C(=O)OC)cs1)C(C)C | 47.9% (inactive)
COC(=O)[C@H](C[C@H](Cc1ccccc1)NC(=O)c1csc([C@@H](C[C@H](C(C)C)N(C)C(=O)[C@@H](NC(=O)[C@H]2CCCCN2C)C(C)C)OC(C)=O)n1)NC(=O)OCc1ccccc1 | 74.1% [8.5 µM] (inactive)
C[C@@]12CC[C@@H](O)C[C@@H]1CC[C@H]1[C@H]2CC[C@@]2(C)[C@H](c3ccc(=O)oc3)CC[C@@]12O | -18.1% (active)
O=C([O][Hg][CH2]C1COCC([CH2][Hg][O]C(=O)c2ccccc2)O1)c1ccccc1 (stereo not given) | 11.4% (inactive)
Cc1c(O)c(CN(CCCl)CCCl)cc(CN(CCCl)CCCl)c1O | 79.3% (inactive)
CC1=C(O)[C@@](C)(CCCCC[C@H](C)CCCCc2ccc(O)cc2)OOC1=O | 89% (inactive)
O=Cc1cn(Cc2ccc(Cl)cc2)c2ccccc12 | 24.4% (inactive)
ClCCN(CCCl)c1nc(Cl)c(C2CC(c3ccccc3)=NN2c2cc(Cl)cc(Cl)c2)s1 (stereo not given) | 97.8% (inactive)
ClC1=C(Cl)C(Cl)(C2(Cl)C(Cl)=C(Cl)C(Cl)=C2Cl)C(Cl)=C1Cl | -45.4% (active)
[Cl][Hg][n]1c(-c2ccco2)nc2ccccc21 | 94.6% (inactive)
CC[C@H](C)[C@H](NC(=O)N[C@@H](C)c1ccccc1)C(=O)N(C)[C@H](C[C@@H](OC(C)=O)c1nc(C(=O)N[C@@H](Cc2ccccc2)C[C@H](C)C(=O)OC)cs1)C(C)C | 76.7% (inactive)
O=C([O][Hg][CH2]C1OCCOC1[CH2][Hg][O]C(=O)c1ccccc1)c1ccccc1 (stereo not given) | -64.1% (active)
COc1ccc(/C(C)=C(\c2ccc(OCCN3CCOCC3)cc2)c2ccc(OC(=O)Cc3ccccc3)cc2)cc1 | 65.4% (inactive)
CC1CCCC(C[N+](C)(C)C)C1=O (stereo not given) | 84.5% (inactive)
COc1ccc2nc(NC(=O)COc3cc(/C=C\c4cc(OC)c(OC)c(OC)c4)ccc3OC)sc2c1 | 19.9% (inactive)
CN1C(=O)C23CC4(C56CC78SSC(CO)(C(=O)N7C5Nc5ccccc56)N(C)C8=O)c5ccccc5NC4N2C(=O)C1(CO)SS3 (stereo not given) | -92.4% (active)
Cc1cccc(N2CCN(C(C)C#N)CC2)c1 (stereo not given) | 98.4% (inactive)

SMILES | growth
CC[C@H](C)[C@H](NC(=O)[C@H]1CCCCN1C)C(=O)N(C)[C@H](C[C@@H](O)c1nc(C(=O)N[C@@H](Cc2ccccc2)C[C@H](C)C(=O)O)cs1)C(C)C | 81.5% (inactive)
Cn1cc(-c2csc(-c3cn(CCCCN4CCCCC4)c4ccccc34)n2)c2cccnc21 | 88.4% (inactive)
O=C(CC1(O)C(=O)N(Cc2ccccc2)c2ccc(Cl)cc21)c1ccc(C(=O)NCC2CCC3(CC2)OOC2(CCCCC2)OO3)cc1 (stereo not given) | -56% (active)
CS(=O)(=O)CCN1CC2CCCC(C2)C1 | 102% (inactive)
CCCCCCCCCCCCCC[P+](CCCCCC)(CCCCCC)CCCCCC | -14.8% (active)
Clc1cccc(Cl)c1Cl | 85.8% (inactive)
Clc1cccc(NCOOC2(OOCNc3cccc(Cl)c3)CCCCC2)c1 | 62% (inactive)
O=C1C2C(C(=O)[N]1[Hg][c]1ccccc1)C1(Cl)C(Cl)=C(Cl)C2(Cl)C1(Cl)Cl (stereo not given) | -36.9% (active)
COc1ccc2c(c1)c(C1(O)CC(CSC#N)OC1=O)cn2C(=O)c1ccc(Cl)cc1 (stereo not given) | 100% (inactive)
CC12CCC3C(C=CC4=C(N)C(=O)CCC43C)C1CCC2=O (stereo not given) | 73.7% (inactive)
Fc1ccc2c(c1)c(-c1nc(-c3c[nH]c4ncccc34)cs1)cn2CCN1CCOCC1 | 7.41% (active)
CCOC(=O)[C@@H](C)C[C@H](Cc1ccccc1)NC(=O)c1csc([C@@H](C[C@H](C(C)C)N(C)C(=O)CNC(=O)[C@H]2CCCCN2C)OC(C)=O)n1 | 47.5% (inactive)
Cn1cc(-c2csc(-c3cn(CCN4CCOCC4)c4ccccc34)n2)c2cccnc21 | 2.94% (active)
Clc1ccc2nnnn2n1 | 57.4% (inactive)
Nc1ccc(-c2nc3cc(F)ccc3[se]2)cc1F | 14.6% (inactive)
COC(=O)[C@@]1(C)CC[C@]2(C)CC[C@]3(C)C4=CC(=O)c5c(cc(O)c(O)c5C)[C@]4(C)CC[C@@]3(C)[C@@H]2C1 | 54.1% (inactive)
CC(=O)OC1C(OC/C2=C/C3[C@@H](C(C)C)CC=C(C)[C@@H]3CC(OC(=O)/C=C/c3cn(C)cn3)[C@]3(C)C=C[C@@]2(O)O3)OCC(O)C1O (stereo not given in full) | 23% (inactive)
C[Se]C(=O)c1ccccc1OC(C)=O | 89.1% (inactive)
CC1(C)N=C(N)N=C(N)N1c1cccc(CCCCc2ccc(Cl)c(S(=O)(=O)F)c2)c1 | 86.6% (inactive)
O=C(O)C(O)C(O)C1[O][Sb]([c]2ccc([N+](=O)[O-])cc2)[O]C1CO (stereo not given) | 109% (inactive)
